Drawing on PubChem BioAssay, this text covers z-score and composite z-score for eleven compounds.

The source made the active and inactive calls.

A short description of experiment [1]: E. coli DRC41 culture turbidity changes, primary screen, E. coli filamentation inducer project, strain DRC41, OD650, 48 h (AID 1152).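 Also: E. coli MC1000 strain DRC41 lacking acrAB efflux pump and sulA.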 The note with it: E. coli DRC41 (acrAB sulA), higher = more signal, called active from +8 up or from −8 down.
Experiment [2] is described as follows: small-molecule binders of probe aLefty1, primary screen, biochemical, small-molecule microarray, 635/667 nm fluorescence (AID 1153).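 Also: score merges spot fluorescence with signal-to-noise ratio from the scanned slide images.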 As to conditions: higher = more signal.
Experiment [3] in a line: PSAC antagonists in infected red cells, primary screen, cell-based, P. falciparum Indochina, OD700, 1 h (AID 1154). The note with it: P. falciparum Indochina infected RBC osmotic lysis, higher = more signal, called active from +8 up or from −8 down.
Experiment [4] in a line: PSAC antagonists in infected red cells, primary screen, cell-based, P. falciparum Indochina, OD700, 2 h (AID 1155).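 Also: lysis reports solute entry through the parasite surface anion channel PSAC; channel blockers reduce lysis of infected cells.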 The note with it: P. falciparum Indochina infected erythrocytes, osmotic lysis OD700; higher = more signal, called active from +8 up or from −8 down.
A short description of experiment [5]: osmotic lysis modulators in infected erythrocytes, primary screen, PSAC antagonist project, cell-based, P. falciparum Indochina, OD700, 3 h (AID 1156). As to conditions: higher = more signal, called active from +8 up or from −8 down.
A short description of experiment [6]: PSAC antagonists in infected red cells, primary screen, cell-based, P. falciparum Indochina, OD700, 18 h (AID 1157). The note with it: P. falciparum Indochina infected erythrocytes, osmotic lysis OD700, 18 h; higher = more signal, called active from +8 up or from −8 down.
Experiment [7] is described as follows: modulators of S6 phosphorylation in cells, primary screen, cell-based, A549, cytoblot, luminescence, serum-stimulated (AID 1158).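 Also: serum-stimulated A549 lung adenocarcinoma cells; signal is phosphorylated S6 detected by cytoblot immunostaining with HRP secondary.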 The note with it: A549 phospho-S6 cytoblot, 5 h, higher = more signal.
Experiment [8] deals with NADPH oxidase 2 (Homo sapiens) (UniProt P04839). Nature of the experiment: NOX2-dependent H2O2 signal modulators, primary screen, NOX inhibitor project, cell-based, HEK293-NOX2, PMA-stimulated, Amplex Red fluorescence (AID 1159). Also: test concentration not given here. As to conditions: 45 min, higher = more signal, called active from +8 up or from −8 down.
Experiment [9] addresses NADPH oxidase 4 (Homo sapiens) (UniProt Q9NPH5). Kind of experiment: NOX4-dependent H2O2 signal modulators, primary screen, NOX inhibitor project, cell-based, HEK293-NOX4, tetracycline-induced, Amplex Red fluorescence (AID 1160). As to conditions: 45 min, higher = more signal, called active from +8 up or from −8 down.
The target of experiment [10] is NADPH oxidase 5 (Homo sapiens) (UniProt Q96PH1). Nature of the experiment: NOX5-dependent H2O2 signal modulators, primary screen, NOX inhibitor project, cell-based, HEK293-NOX5, Amplex Red fluorescence (AID 1161). As to conditions: HEK293-NOX5, ionomycin, 45 min, higher = more signal.
Chain of NADPH oxidase 5 (Homo sapiens) (Q96PH1 whole entry, looked up): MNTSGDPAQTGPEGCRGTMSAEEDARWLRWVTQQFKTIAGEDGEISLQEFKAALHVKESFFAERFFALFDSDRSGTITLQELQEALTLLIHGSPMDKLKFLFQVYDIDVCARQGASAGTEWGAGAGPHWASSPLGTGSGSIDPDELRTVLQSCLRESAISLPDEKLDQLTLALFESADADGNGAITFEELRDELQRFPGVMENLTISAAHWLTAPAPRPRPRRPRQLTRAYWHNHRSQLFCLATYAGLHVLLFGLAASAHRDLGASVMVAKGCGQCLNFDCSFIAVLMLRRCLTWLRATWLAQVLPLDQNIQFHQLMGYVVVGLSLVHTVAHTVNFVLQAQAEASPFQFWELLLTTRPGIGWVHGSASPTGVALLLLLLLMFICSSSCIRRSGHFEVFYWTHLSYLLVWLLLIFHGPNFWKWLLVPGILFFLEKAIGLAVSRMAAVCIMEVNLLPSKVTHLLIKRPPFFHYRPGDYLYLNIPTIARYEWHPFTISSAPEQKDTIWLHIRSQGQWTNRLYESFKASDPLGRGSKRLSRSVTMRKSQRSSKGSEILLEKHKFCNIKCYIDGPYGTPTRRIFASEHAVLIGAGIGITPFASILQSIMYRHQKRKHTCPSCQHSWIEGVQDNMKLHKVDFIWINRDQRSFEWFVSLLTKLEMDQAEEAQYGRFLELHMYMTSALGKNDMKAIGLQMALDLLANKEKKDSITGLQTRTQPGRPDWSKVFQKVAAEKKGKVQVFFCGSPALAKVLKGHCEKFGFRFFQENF

Chain of NADPH oxidase 2 (Homo sapiens) (P04839 whole entry, looked up): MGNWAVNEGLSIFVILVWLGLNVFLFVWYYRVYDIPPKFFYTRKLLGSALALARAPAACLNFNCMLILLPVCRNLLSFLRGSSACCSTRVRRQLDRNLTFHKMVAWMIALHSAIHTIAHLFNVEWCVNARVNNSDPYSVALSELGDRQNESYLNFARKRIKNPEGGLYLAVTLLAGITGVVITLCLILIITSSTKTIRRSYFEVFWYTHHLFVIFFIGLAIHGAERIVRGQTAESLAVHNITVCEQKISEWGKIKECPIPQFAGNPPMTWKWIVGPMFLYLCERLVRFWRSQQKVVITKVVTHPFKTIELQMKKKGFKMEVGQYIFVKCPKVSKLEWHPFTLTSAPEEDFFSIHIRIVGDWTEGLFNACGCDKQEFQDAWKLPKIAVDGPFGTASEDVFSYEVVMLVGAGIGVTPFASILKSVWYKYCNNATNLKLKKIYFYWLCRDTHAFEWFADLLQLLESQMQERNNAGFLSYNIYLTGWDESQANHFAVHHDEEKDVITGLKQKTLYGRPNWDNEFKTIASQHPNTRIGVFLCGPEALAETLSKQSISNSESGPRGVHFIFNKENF
Chain of NADPH oxidase 4 (Homo sapiens) (Q9NPH5 whole entry, looked up): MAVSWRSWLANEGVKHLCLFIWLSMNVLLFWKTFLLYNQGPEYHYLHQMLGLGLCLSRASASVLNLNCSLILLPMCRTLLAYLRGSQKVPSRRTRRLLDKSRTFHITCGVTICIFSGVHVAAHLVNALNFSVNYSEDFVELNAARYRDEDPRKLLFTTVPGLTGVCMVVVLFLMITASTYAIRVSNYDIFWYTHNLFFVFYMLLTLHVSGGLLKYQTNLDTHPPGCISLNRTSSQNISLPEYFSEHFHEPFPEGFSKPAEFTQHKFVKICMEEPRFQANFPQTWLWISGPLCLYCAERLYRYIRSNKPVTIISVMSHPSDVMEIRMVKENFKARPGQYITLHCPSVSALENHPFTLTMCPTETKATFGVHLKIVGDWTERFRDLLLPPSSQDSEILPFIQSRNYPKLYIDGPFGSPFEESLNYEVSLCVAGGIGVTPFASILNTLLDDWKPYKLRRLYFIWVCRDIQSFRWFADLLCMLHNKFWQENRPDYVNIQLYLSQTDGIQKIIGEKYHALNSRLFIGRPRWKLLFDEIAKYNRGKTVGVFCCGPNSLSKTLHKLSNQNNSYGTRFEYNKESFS

Take `COc1ccc([Si](C)(C)[C@H]2[C@H](CCn3cc(CCO)nn3)O[C@@]3(C(=O)N(Cc4ccc(N5C(=O)c6cccc7cccc5c67)cc4)c4ccccc43)[C@@H]2C)cc1`: the z-score is 1.91 (inactive) in [1]; 4.64 (inactive) in experiment [3]; 0.882 (inactive) in [4]; 0.134 (inactive) in experiment [5]; -0.627 (inactive) in experiment [6]; 1.64 in [7]. The z-score in experiment [8] is -0.985 (inactive); in [9] it was 1.82 (inactive); in experiment [10] it was 1.44. The compound further had a composite z-score in experiment [2] of 0.108.

Regarding `C=CCOC(=O)[C@@H]1[C@H]2C(=O)O[C@H](c3ccccc3)[C@H](c3ccccc3)N2[C@H](c2ccc(OCCOC(=O)[C@H]3C[C@H]4C(=O)N[C@@H](CC(C)C)C(=O)N4[C@H]3c3ccc(O)cc3)cc2)[C@@]12C(=O)Nc1ccc(I)cc12`, the z-score in experiment [1] is 0.715 (inactive); in experiment [3] it was 2.42 (inactive); in experiment [4], 1.47 (inactive); in experiment [5] it was 0.946 (inactive); in experiment [6], 0.792 (inactive); in experiment [7], 0.171. Moreover, the z-score in [8] was 1.75 (inactive); in [9], 1.66 (inactive); in experiment [10] it was 1.36. The compound also had a composite z-score in [2] of 0.0278.

With `COCCOC(=O)N1C(=O)[C@@]2(c3ccccc31)[C@H](C(=O)N1CCN(c3ncccn3)CC1)[C@H]1C(=O)O[C@H](c3ccccc3)[C@H](c3ccccc3)N1[C@@H]2c1ccc(OCCO)cc1`, the z-score in experiment [1] was 1.18 (inactive); in experiment [3] it was 16.4 (active); in experiment [4], 3.96 (inactive); in experiment [5] it was 0.779 (inactive); in [6], 1.24 (inactive); in [7], 0.242. For the same compound, the z-score in experiment [8] was 0.351 (inactive); in [9], 0.798 (inactive); in experiment [10], 0.55. Also, the composite z-score in experiment [2] is -0.244.

Turning to `NCCCCCCNC(=O)[C@H]1C[C@H]2C(=O)N[C@@H](Cc3ccccc3)C(=O)N2[C@H]1c1ccc(O)cc1`, the z-score is 1.42 (inactive) in experiment [1]; 4.21 (inactive) in experiment [3]; -0.243 (inactive) in experiment [4]; 0.731 (inactive) in [5]; -2.2 (inactive) in [6]; 0.316 in [7]. Further, the z-score is 1.81 (inactive) in experiment [8], 1.38 (inactive) in experiment [9] and 2.31 in experiment [10]. This compound gave a composite z-score in experiment [2] of -0.0094.

On to `C=CCOC(=O)[C@H]1[C@@H]2C(=O)O[C@@H](c3ccccc3)[C@@H](c3ccccc3)N2[C@@H](c2ccc(OCCOC(=O)[C@H]3C[C@H]4C(=O)N[C@@H](Cc5ccccc5)C(=O)N4[C@H]3c3cccc(OCCO)c3)cc2)[C@]12C(=O)Nc1ccc(I)cc12`, for which the z-score in experiment [1] was -0.386 (inactive); in experiment [3], 0.977 (inactive); in experiment [4], 0.856 (inactive); in [5], -0.874 (inactive); in [6] it was 0.84 (inactive); in experiment [7], -0.28. Further, the z-score was 2.07 (inactive) in experiment [8], 1.35 (inactive) in [9] and 1.52 in experiment [10]. For the same compound, the composite z-score in experiment [2] amounted to 1.29.

Take `O=C1O[C@@H](c2ccccc2)[C@@H](c2ccccc2)N2[C@@H](c3ccc(O)cc3)[C@]3(C(=O)Nc4ccc(C#CCCO)cc43)[C@@H](C(=O)NC[C@H](O)c3ccccc3)[C@H]12`: the z-score in experiment [1] was 0.646 (inactive); in experiment [3] it was 2.75 (inactive); in experiment [4], 0.31 (inactive); in experiment [5] it was 0.283 (inactive); in experiment [6], 0.0695 (inactive); in experiment [7], -0.318. Further, the figures for the z-score in experiment [8], in [9] and in experiment [10] were -0.247 (inactive), -0.718 (inactive) and -0.159, respectively. Moreover, the composite z-score in [2] came to 0.279.

`COc1ccc([Si](C)(C)[C@@H]2[C@@H](CCO)O[C@]3(C(=O)N(Cc4cccc(N5C(=O)c6cccc7cccc5c67)c4)c4ccccc43)[C@H]2C)cc1`: the z-score in experiment [1] was -0.21 (inactive); in experiment [3], 3.33 (inactive); in [4] it was 3.66 (inactive); in experiment [5] it was -0.0486 (inactive); in experiment [6], 2.34 (inactive); in experiment [7], 0.0181. In addition, the z-score in experiment [8] is 0.498 (inactive); in [9], 0.86 (inactive); in experiment [10], 2.42. In addition, in [2], the composite z-score was 0.0449.

Take `COC(=O)c1c(CC[C@@H](CO)NC(=O)N[C@H](Cn2cc(-c3ccccc3C)nn2)C(C)C)oc(C(C)=O)c1C(=O)OC`: the z-score in experiment [1] was 0.206 (inactive); in [3], 0.791 (inactive); in experiment [4], -0.0484 (inactive); in [5], 1.56 (inactive); in experiment [6], -0.52 (inactive); in experiment [7] it was 1.29. Also, the z-score is -3.2 (inactive) in experiment [8], -2.16 (inactive) in experiment [9] and -1.77 in [10]. This compound also yielded a composite z-score in [2] of -0.112.

For the compound `COc1ccc([Si](C)(C)[C@H]2[C@H](CCn3cc([C@H](O)c4ccccc4)nn3)O[C@@]3(C(=O)N(Cc4ccc(N5CCOC5=O)cc4)c4ccccc43)[C@@H]2C)cc1`, the z-score was -0.0796 (inactive) in experiment [1]; 31.9 (active) in experiment [3]; 31.7 (active) in [4]; 1.99 (inactive) in experiment [5]; 3.2 (inactive) in [6]; -0.532 in [7]. For the same compound, the z-score in experiment [8] was 0.308 (inactive); in experiment [9] it was 2.85 (inactive); in [10] it was 2.08. The composite z-score in [2] is -0.147.

`COc1ccc(NC(=O)O[C@H]2[C@H](OC(=O)Nc3ccc4c(c3)OCO4)[C@@H](OC(=O)Nc3ccc4c(c3)OCO4)[C@@H](OC)O[C@@H]2CO)cc1`: the z-score in experiment [1] is 0.898 (inactive); in experiment [3] it was 5.81 (inactive); in [4], 1.13 (inactive); in experiment [5], 0.081 (inactive); in [6], 0.521 (inactive); in experiment [7], -0.182. For the same compound, the z-score was -3.33 (inactive) in experiment [8], -0.666 (inactive) in [9] and -2.16 in experiment [10]. For the same compound, the composite z-score in experiment [2] was 0.33.

With `CC(C)C(CO)N1C(=O)[C@]2(C)C3C(=O)OCCC/C=C\[C@H]3OC23C=CCN(c2ccc(Cl)cc2)C(=O)[C@@H]13` (stereo not given in full), the z-score in experiment [1] is -0.785 (inactive); in experiment [3], 1.12 (inactive); in experiment [4], 0.31 (inactive); in experiment [5], 0.787 (inactive); in experiment [6], 0.673 (inactive); in experiment [7], -0.197. For the same compound, the results for the z-score in [8], in [9] and in [10] were 1.47 (inactive), 1.04 (inactive) and 1.69, respectively. In experiment [2], this compound came in with a composite z-score of -0.0929.
